Source: PubChem BioAssay (Tox21)
Results filed as inconclusive are left out. Activity calls are given as the source filed them. Unless noted, calls follow the shape of the dose curve; as a rule, active = well fitted curve in the direction sought with a large enough effect in the repeat runs; inconclusive = weak or mixed curves; inactive = no such curve, though single readings can be large; an effect the other way counts as inactive or inconclusive.

Experiments:
[1] = biological target: Acetylcholinesterase (Homo sapiens) (UniProt P22303); assay: Acetylcholinesterase (AChE) small molecule antagonists: enzyme-based qHTS assay (AID 1347397; calls by dose curve; also: nearly all actives have a fitted effect of over 55% in size); details: Potency: AChE enzyme activity inhibition; outcome: AChE enzyme activity inhibition
How it was run: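 Recombinant human AChE, dispensed at 50 mU/mL, was preincubated with Tox21 10K compounds or DMSO vehicle for 30 min at room temperature. DTNB plus acetylthiocholine was then added, and thiocholine was measured colorimetrically after a further 10 min.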

[2] = biological target: Acetylcholinesterase (Homo sapiens) (UniProt P22303); assay: Acetylcholinesterase (AChE) small molecule antagonists: fluorescence cell-based qHTS assay (AID 1347398; calls by dose curve; also: nearly all actives have a fitted effect of over 50% in size); details: Potency: AChE activity; outcome: AChE activity
How it was run: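 Human SH-SY5Y cells were plated overnight at 37 C, exposed to compound for 30 min at 37 C, 5% CO2, then given acetylthiocholine plus Thiolite Green for 40 min at room temperature; thiocholine fluorescence (Ex/Em 490/520 nm) reports endogenous AChE activity.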

[3] = biological target: Acetylcholinesterase (Homo sapiens) (UniProt P22303); assay: Acetylcholinesterase (AChE) small molecule antagonists: enzyme-based qHTS assay with human liver microsomes (AID 1347399; calls by dose curve; also: nearly all actives have a fitted effect of over 60% in size); details: Potency: qHTS inhibition; outcome: qHTS inhibition
How it was run: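 Recombinant human AChE (50 mU/mL in the enzyme mix) and human liver microsomes (0.25 mg/mL final) were preincubated with compound and NADPH (0.25 mg/mL final) for 30 min at 37 C. Acetylthiocholine/DTNB was then added; thiocholine was read colorimetrically after 10 min at room temperature.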

[4] = qHTS assay for small molecules that induce genotoxicity in human embryonic kidney cells expressing luciferase-tagged ATAD5 (AID 651632); also: nearly all actives have a fitted effect of over 15% in size
How it was run: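 Luminescent reporter readout, HEK293T ATAD5-luc line: 16 hr drug exposure (37C, 5% CO2) followed by Amplite, 30 min RT.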

[5] = qHTS assay for small molecule agonists of the p53 signaling pathway - cell viability (AID 651633; calls by dose curve;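 also: p53RE-bla HCT reporter cells with a stable beta-lactamase p53 reporter; series mostly up to about 83 µM; nearly all actives have a fitted effect of over 30% in size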)
How it was run: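 p53RE-bla cells, seeded at 4,000 per well and rested 5 h at 37 C/5% CO2, received compounds in DMSO for 16 h at 37 C. CellTiter-Glo was then added, and luminescence was read after 30 min at room temperature to gauge cytotoxicity.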

[6] = qHTS assay for small molecules that induce genotoxicity in human embryonic kidney cells expressing luciferase-tagged ATAD5 - cell viability (AID 651634; calls by dose curve; also: nearly all actives have a fitted effect of over 25% in size)
How it was run: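 Viability read: CellTiter-Fluor fluorescence, 30 min at 37C. Cells: HEK293T, luciferase-tagged ATAD5. Exposure: 15.5 hr, 37C, 5% CO2, compound or DMSO vehicle.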

[7] = qHTS assay for small molecule disruptors of the mitochondrial membrane potential - cell viability (AID 720634; calls by dose curve;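 also: human HepG2 liver cancer cells; series mostly up to about 83 µM; nearly all actives have a fitted effect of over 20% in size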)
How it was run: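 HepG2, 1 hr compound, 37 C. ATP luminescence via CellTiter-Glo, 30 min RT, same well as m-MPI.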

[8] = qHTS assay to test for compound auto fluorescence at 590 nm (red) in HepG2 cells (AID 720674)
How it was run: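 Rose Bengal sodium served as the red fluorophore standard. HepG2 monolayers (overnight attachment, MEM with 10% FBS) were exposed to test compounds for 1 hr at 37 C and read at Ex 540/Em 590 nm.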

[9] = qHTS assay to test for compound auto fluorescence at 535 nm (green) in HepG2 cells (AID 720675)
[10] = qHTS assay to test for compound auto fluorescence at 460 nm (blue) in HEK293 cells (AID 720678)
How it was run: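 HEK293, 2,000 cells/well, 10% dialyzed FBS; attach 4-5 hr 37C; pin compound or DMSO; o/n 37C/5% CO2; fluorescence 405/460 nm; triamterene-equivalent units.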

[11] = qHTS assay to test for compound auto fluorescence at 590 nm (red) in HEK293 cells (AID 720679)
How it was run: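 Intensity at 540nm excitation and 590nm emission is reported as Rose Bengal sodium-equivalent autofluorescence. Measurements followed overnight exposure (37C, 5% CO2) of HEK293 cells, 2,000 per well, to 23 nL compound.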

[12] = qHTS assay to test for compound auto fluorescence at 535 nm (green) in HEK293 cells (AID 720680)
[13] = qHTS assay to test for compound auto fluorescence at 460 nm (blue) in HEK293 cell free culture (AID 720681)
How it was run: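 Test compounds were pinned into cell-free culture medium (DMEM with 10% FBS) and fluorescence was read directly at Ex/Em 405/460 nm. Signals were expressed as fluorescence equivalents of triamterene, with DMSO vehicle as control.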

[14] = qHTS assay to test for compound auto fluorescence at 535 nm (green) in HEK293 cell free culture (AID 720682)
How it was run: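 No cells present: wells hold DMEM supplemented with 10% FBS, into which compound or vehicle is pinned. Green emission is then recorded (485 nm excitation, 535 nm emission) and scaled to fluorescein.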

[15] = qHTS assay to test for compound auto fluorescence at 590 nm (red) in HEK293 cell free culture (AID 720683)
How it was run: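 Tox21 10K library compounds were pinned into cell-free DMEM with 10% FBS and fluorescence was read at excitation 540 nm. Activity is expressed as Rose Bengal sodium equivalency.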

[16] = qHTS assay to test for compound auto fluorescence at 590 nm (red) in HepG2 cell free culture (AID 720684)
How it was run: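 Red fluorescence (540 nm excitation, 590 nm emission) was measured after compound transfer into cell-free MEM supplemented with 10% FBS. Values are equivalencies against Rose Bengal sodium.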

[17] = qHTS assay to test for compound auto fluorescence at 460 nm (blue) in HepG2 cell free culture (AID 720685)
How it was run: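 Compound (23 nL) or DMSO pinned into cell-free MEM with 10% FBS; blue fluorescence read at 405/460 nm excitation/emission, expressed as auto-fluorescence equivalency to triamterene.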

[18] = qHTS assay to test for compound auto fluorescence at 535 nm (green) in HepG2 cell free culture (AID 720686)
[19] = qHTS assay to test for compound auto fluorescence at 460 nm (blue) in HepG2 cells (AID 720687)
How it was run: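 Cells (2,000/well in MEM with 10% FBS) attached overnight at 37 C, then were exposed to compound or DMSO for 1 hr at 37 C, 5% CO2. Fluorescence read at Ex/Em 405/460 nm, expressed as triamterene-equivalent signal.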

[20] = biological target: Glucocorticoid receptor (Homo sapiens) (UniProt P04150); assay: qHTS assay to identify small molecule agonists of the glucocorticoid receptor (GR) signaling pathway (AID 720691; active = well fitted activation curve with a large enough effect in the signal ratio in the repeat runs, not every such curve was filed as active; the % refers to the signal ratio)
How it was run: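 qHTS in GR-bla HeLa cells: 4 h settling at 37 C/5% CO2, 18 h compound incubation at 37 C, 2 h LiveBLAzer B/G FRET substrate at room temperature, fluorescence intensity measured.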

[21] = biological target: Glucocorticoid receptor (Homo sapiens) (UniProt P04150); assay: qHTS assay to identify small molecule antagonists of the glucocorticoid receptor (GR) signaling pathway (AID 720692; active = well fitted inhibition curve with a large enough effect in the signal ratio in the repeat runs, not every such curve was filed as active; the % refers to the signal ratio)
How it was run: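 Inhibition of glucocorticoid signalling is measured in HeLa cells with a GRE-controlled beta-lactamase reporter; cells are co-treated with compound and 5 nM dexamethasone (final) for 18 h before FRET substrate readout.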

[22] = qHTS assay to identify small molecule antagonists of the glucocorticoid receptor (GR) signaling pathway - cell viability counter screen (AID 720693); also: nearly all actives have a fitted effect of over 55% in size
[23] = qHTS assay to identify small molecule antagonists of the androgen receptor (AR) signaling pathway - cell viability counter screen (AID 743033; also: nearly all actives have a fitted effect of over 45% in size)
[24] = qHTS assay to identify small molecule antagonists of the thyroid receptor (TR) signaling pathway - cell viability counter screen (AID 743064); also: nearly all actives have a fitted effect of over 50% in size
How it was run: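 Rat GH3 pituitary tumor cells stably expressing two TR response elements driving luciferase were plated, rested 4 h, then dosed with library compounds and T3 (1 nM final). After 23.5 h at 37 °C, CellTiter-Fluor was added for 30 min and fluorescence recorded.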

[25] = tested on: thyroid hormone receptor (rat, GH3 cells); assay: qHTS assay to identify small molecule agonists of the thyroid receptor (TR) signaling pathway (AID 743066; calls by dose curve)
[26] = biological target: Estrogen receptor (Homo sapiens) (UniProt P03372); assay: qHTS assay to identify small molecule antagonists of the estrogen receptor alpha (ER-alpha) signaling pathway (AID 743069; active = well fitted curve in the direction sought with a large enough effect in the signal ratio in the repeat runs, not every such curve was filed as active; the % refers to the signal ratio)
How it was run: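 HEK293 cells stably carrying an ER-alpha-UAS-bla beta-lactamase reporter were pre-cultured overnight in 2% charcoal-stripped FBS medium. Test compounds in DMSO were added together with 17beta-estradiol for 18 hr at 37C. Read-out was fluorescence after 2 hr with LiveBLAzer B/G FRET substrate at room temperature.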

[27] = qHTS assay to identify small molecule antagonists of the estrogen receptor alpha (ER-alpha) signaling pathway - cell viability counter screen (AID 743074; calls by dose curve; also: nearly all actives have a fitted effect of over 45% in size)
[28] = biological target: Estrogen receptor (Homo sapiens) (UniProt P03372); assay: qHTS assay to identify small molecule agonists of the estrogen receptor alpha (ER-alpha) signaling pathway (AID 743075; calls by dose curve)
[29] = biological target: Estrogen receptor (Homo sapiens) (UniProt P03372); assay: qHTS assay to identify small molecule agonists of the estrogen receptor alpha (ER-alpha) signaling pathway using the BG1 cell line (AID 743079); also: nearly all actives have a fitted effect of over 20% in size
[30] = qHTS assay to identify small molecule antagonists of the estrogen receptor alpha (ER-alpha) signaling pathway using the BG1 cell line (AID 743080; calls by dose curve;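 also: BG1 cells stimulated with 17beta-estradiol alongside compound; series mostly up to about 70 µM; nearly all actives have a fitted effect of over 25% in size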)
How it was run: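 BG1Luc4E2, endogenous ER-alpha, 4xERE-luc; 5 d charcoal-stripped FBS, phenol red free; 24 h plating; cpd + 17beta-estradiol 21.5 h, 37 C/5% CO2; CellTiter-Fluor viability 30 min, then ONE-Glo luciferase 30 min RT.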

[31] = biological target: Aromatase (Homo sapiens) (UniProt P11511); assay: qHTS assay to identify aromatase inhibitors (AID 743083); also: series mostly up to about 70 µM; nearly all actives have a fitted effect of over 55% in size
[32] = qHTS assay to identify aromatase inhibitors - cell viability counter screen (AID 743084);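 also: cells stimulated with testosterone during compound exposure; nearly all actives have a fitted effect of over 55% in size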
[33] = qHTS assay to identify small molecule that activate the aryl hydrocarbon receptor (AhR) signaling pathway - cell viability counter screen (AID 743086);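 also: HepG2 liver cells carrying the AhR DRE luciferase reporter; series mostly up to about 70 µM; nearly all actives have a fitted effect of over 45% in size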
How it was run: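 HepG2-AhR-luc (HG2L7.5c1) cells, 4000/well, were preincubated 5 h at 37C, exposed to compound in qHTS format for 24 hr at 37C, then given CellTiter-Fluor for 30 min; viability was read as fluorescence in the reporter wells.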

[34] = biological target: Peroxisome proliferator-activated receptor gamma (Homo sapiens) (UniProt P37231); assay: qHTS assay to identify small molecule agonists of the peroxisome proliferator-activated receptor gamma (PPARg) signaling pathway (AID 743094; active = well fitted activation curve with a large enough effect in the signal ratio in the repeat runs, not every such curve was filed as active; the % refers to the signal ratio)
How it was run: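 Compounds dissolved in DMSO were added to PPARg UAS-bla HEK293H cells for 17 h at 37C, and reporter expression was quantified by fluorescence intensity after 1 h with LiveBLAzer B/G FRET substrate.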

Measured: Potency

Chain of Acetylcholinesterase (Homo sapiens) (P22303 whole entry, looked up): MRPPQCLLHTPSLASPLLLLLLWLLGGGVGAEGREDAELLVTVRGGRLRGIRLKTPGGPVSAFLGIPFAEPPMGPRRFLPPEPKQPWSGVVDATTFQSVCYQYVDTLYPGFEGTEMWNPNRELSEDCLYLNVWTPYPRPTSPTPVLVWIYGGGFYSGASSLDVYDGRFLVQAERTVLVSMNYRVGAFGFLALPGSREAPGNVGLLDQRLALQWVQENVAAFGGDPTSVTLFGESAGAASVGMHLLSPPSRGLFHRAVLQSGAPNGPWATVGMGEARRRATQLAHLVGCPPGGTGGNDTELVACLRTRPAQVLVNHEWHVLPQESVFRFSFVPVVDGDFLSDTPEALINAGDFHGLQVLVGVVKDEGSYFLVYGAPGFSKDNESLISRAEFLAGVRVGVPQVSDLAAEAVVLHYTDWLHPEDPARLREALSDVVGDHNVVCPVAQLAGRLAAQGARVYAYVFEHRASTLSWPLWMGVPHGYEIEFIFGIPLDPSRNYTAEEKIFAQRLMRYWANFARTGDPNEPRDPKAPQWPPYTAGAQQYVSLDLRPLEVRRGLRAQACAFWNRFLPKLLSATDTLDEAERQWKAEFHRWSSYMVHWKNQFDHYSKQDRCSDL
Chain of Estrogen receptor (Homo sapiens) (P03372 whole entry, looked up): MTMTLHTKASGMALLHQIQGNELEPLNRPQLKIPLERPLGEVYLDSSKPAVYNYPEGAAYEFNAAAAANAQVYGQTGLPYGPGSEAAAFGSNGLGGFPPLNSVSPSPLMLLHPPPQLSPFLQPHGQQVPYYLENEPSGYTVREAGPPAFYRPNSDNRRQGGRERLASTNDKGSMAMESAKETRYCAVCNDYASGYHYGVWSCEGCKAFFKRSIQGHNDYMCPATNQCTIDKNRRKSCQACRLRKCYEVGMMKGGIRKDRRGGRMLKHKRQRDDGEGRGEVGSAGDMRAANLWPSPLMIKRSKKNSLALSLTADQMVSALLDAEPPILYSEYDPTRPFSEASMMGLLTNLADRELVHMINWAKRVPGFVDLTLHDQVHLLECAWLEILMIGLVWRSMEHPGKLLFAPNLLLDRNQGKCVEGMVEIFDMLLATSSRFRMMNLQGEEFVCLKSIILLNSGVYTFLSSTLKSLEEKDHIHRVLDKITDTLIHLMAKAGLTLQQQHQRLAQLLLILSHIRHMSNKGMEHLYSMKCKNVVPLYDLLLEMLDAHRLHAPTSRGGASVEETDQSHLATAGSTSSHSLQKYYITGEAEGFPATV
Chain of Glucocorticoid receptor (Homo sapiens) (P04150 whole entry, looked up): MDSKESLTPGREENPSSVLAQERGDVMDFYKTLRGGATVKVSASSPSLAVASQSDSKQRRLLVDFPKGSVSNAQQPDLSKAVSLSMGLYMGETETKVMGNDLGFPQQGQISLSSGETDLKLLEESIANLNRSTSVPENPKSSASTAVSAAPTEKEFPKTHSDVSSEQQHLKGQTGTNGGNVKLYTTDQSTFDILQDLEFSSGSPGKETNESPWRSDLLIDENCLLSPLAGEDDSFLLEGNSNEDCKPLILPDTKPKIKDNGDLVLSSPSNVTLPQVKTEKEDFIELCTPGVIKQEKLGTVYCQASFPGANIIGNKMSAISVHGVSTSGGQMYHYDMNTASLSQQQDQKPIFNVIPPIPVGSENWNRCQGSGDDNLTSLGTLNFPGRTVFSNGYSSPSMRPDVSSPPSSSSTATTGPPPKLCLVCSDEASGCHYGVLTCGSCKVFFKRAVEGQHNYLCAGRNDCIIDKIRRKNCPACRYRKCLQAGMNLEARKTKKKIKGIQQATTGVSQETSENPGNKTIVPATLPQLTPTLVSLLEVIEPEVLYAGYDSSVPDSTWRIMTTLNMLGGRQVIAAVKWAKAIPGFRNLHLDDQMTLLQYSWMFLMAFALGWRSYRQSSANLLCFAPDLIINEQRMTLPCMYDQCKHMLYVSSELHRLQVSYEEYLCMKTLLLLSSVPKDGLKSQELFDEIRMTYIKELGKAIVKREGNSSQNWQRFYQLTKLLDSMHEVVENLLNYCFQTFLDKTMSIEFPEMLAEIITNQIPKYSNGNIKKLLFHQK
Chain of Peroxisome proliferator-activated receptor gamma (Homo sapiens) (P37231 whole entry, looked up): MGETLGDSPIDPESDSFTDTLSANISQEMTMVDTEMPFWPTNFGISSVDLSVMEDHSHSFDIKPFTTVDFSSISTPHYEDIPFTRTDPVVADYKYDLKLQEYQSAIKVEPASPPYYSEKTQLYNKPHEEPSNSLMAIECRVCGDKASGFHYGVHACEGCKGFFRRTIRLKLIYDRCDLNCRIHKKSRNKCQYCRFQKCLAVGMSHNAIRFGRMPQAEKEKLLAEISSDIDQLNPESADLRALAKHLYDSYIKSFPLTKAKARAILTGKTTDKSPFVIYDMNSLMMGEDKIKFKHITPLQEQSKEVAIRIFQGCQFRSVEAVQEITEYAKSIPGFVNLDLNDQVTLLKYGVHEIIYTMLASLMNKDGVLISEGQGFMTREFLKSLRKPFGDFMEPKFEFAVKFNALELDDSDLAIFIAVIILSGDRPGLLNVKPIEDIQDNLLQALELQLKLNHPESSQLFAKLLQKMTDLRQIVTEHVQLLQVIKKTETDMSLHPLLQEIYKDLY
Chain of Aromatase (Homo sapiens) (P11511 whole entry, looked up): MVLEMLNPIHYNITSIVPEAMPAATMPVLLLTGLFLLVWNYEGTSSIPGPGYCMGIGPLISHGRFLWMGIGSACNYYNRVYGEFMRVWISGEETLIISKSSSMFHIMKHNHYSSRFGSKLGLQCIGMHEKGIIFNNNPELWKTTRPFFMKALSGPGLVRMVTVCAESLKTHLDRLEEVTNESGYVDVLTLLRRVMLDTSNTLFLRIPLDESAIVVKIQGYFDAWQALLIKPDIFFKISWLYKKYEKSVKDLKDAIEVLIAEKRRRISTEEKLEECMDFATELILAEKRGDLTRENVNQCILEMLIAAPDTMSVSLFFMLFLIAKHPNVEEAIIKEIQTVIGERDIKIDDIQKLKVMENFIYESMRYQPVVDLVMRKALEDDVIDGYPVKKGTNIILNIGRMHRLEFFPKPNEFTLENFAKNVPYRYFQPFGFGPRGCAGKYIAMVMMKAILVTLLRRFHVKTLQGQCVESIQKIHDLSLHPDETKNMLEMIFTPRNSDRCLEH

CC(=O)NCCCS(=O)(=O)O
inactive: [1] | [2] | [3]

COc1cc(C[C@H](C)N)c(OC)cc1C
not listed: [1] | [2] | [3]
inactive: all other assays above
